Data published in ChEMBL document CHEMBL3433997, “St. Jude Leishmania screening dataset” (2016).

How the values were obtained:
Assay type in all cases: functional
[1] = target: Solute carrier family 2, facilitated glucose transporter member 1 (Homo sapiens) (UniProt P11166); assay: ST_JUDE_LEISH: Cytotoxicity at 2uM final concentration against transgenic Leishmania Mexicana promastigotes LmGLUT1 that are glucose transport deficient and complemented with the human glucose transporter GLUT1. Activity is measured by DNA content using SYBR green in vitro
Solute carrier family 2, facilitated glucose transporter member 1 (Homo sapiens), sequence (P11166 whole entry): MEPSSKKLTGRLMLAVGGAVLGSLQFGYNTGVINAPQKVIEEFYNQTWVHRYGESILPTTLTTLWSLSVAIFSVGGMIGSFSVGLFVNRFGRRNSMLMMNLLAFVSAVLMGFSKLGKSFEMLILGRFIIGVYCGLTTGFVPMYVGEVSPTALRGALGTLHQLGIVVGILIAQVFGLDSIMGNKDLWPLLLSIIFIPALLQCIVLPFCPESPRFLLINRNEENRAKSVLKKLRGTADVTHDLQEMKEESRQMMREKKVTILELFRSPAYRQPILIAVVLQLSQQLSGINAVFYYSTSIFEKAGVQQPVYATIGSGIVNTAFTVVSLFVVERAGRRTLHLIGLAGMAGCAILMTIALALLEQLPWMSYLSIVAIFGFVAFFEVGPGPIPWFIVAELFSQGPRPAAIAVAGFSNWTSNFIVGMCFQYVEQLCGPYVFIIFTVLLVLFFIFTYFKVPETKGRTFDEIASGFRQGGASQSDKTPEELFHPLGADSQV

[2] = target: Hexose transporter 1 (Plasmodium falciparum) (UniProt O97467); assay: ST_JUDE_LEISH: Cytotoxicity at 2uM final concentration against transgenic Leishmania Mexicana promastigotes LmPfHT that are glucose transport deficient and complemented with the Plasmodium falciparum hexose transporter. Activity is measured by DNA content using SYBR green in vitro
[3] = target: Glucose transporter (Leishmania mexicana) (UniProt O61059); assay: ST_JUDE_LEISH: Cytotoxicity at 2uM final concentration against transgenic Leishmania Mexicana promastigotes LmGT2 that are glucose transport deficient and complemented with the L. Mexicana glucose transporter 2. Activity is measured by DNA content using SYBR green in vitro

COc1ccccc1Nc1nc(C)cc(NCc2ccc(-c3c(C)noc3C)cc2)n1
inhibition [1]: 19.5%
inhibition [2]: 9.8%
inhibition [3]: 0.51%

COc1ccccc1NC(=O)Nc1cccc(-c2ccc(-c3nc4cc(C(F)(F)F)ccc4[nH]3)cc2)c1
inhibition [1]: 2.16%
inhibition [2]: 2.07%
inhibition [3]: 0.72%

Cc1cccc2nc(-c3ccc(-c4cccc(NC(=O)C(C)CN5CCN(C)CC5)c4)cc3)[nH]c12 (stereo not drawn)
inhibition [1]: 3.33%
inhibition [2]: 0.81%
inhibition [3]: 5.85%

COc1ccc(NC(=O)Nc2ccc(Nc3nc(C)cc(N(C)C)n3)cc2)cc1
inhibition [1]: 2.57%
inhibition [2]: 3.61%
inhibition [3]: 4.41%

COc1cccc(NC(=O)N2CCOC(CCN3CCC4(CCc5ccccc54)CC3)(c3ccc(Cl)c(Cl)c3)C2)c1 (stereo not drawn)
inhibition [1]: 7.21%
inhibition [2]: 8%
inhibition [3]: 1.65%

N=C(N)c1ccc(C(=O)Nc2cccc(C(=N)N)c2)cc1
inhibition [1]: -0.57%
inhibition [2]: 0.84%
inhibition [3]: -0.81%

COc1cc(Cl)c(C)cc1-n1cc(C(=O)c2cc(Br)ccc2O)cc(C#N)c1=O
inhibition [1]: -0.77%
inhibition [2]: -1.65%
inhibition [3]: 0.03%

CC(C)C[C@H](NC(=O)c1cc2ccccc2s1)C(=O)N[C@H]1CCN(Cc2ccc(I)c(OCCN3CCCC3)c2)C1
inhibition [1]: -0.35%
inhibition [2]: -1.55%
inhibition [3]: -0.29%

CCc1ccc(O)c(-c2cc(C(=O)Nc3cccnc3)[nH]n2)c1
inhibition [1]: 1.69%
inhibition [2]: 0.53%
inhibition [3]: 2.29%

CCN1CCC(N(Cc2ccc(-c3ccc(C(F)(F)F)cc3)cc2)C(=O)Cn2c(CCc3cccc(F)c3F)cc(=O)c3c2CCC3)CC1
inhibition [1]: 1.27%
inhibition [2]: 0.83%
inhibition [3]: 0.64%

CCN(CC)Cc1cc(Nc2c3ccc(Cl)cc3nc3cccc(OC)c23)ccc1O
inhibition [1]: 7.41%
inhibition [2]: 11.1%
inhibition [3]: 5%

CSc1sc(NC(=O)Nc2cccc(C(F)(F)F)c2)cc1C#N
inhibition [1]: 1.55%
inhibition [2]: 1.51%
inhibition [3]: 1.15%

CCOC(=O)c1ccc(N(CCCN(CCCN(c2ccc(C(=O)OCC)cc2)S(=O)(=O)c2ccc(C)cc2)CCc2ccc(O)cc2)S(=O)(=O)c2ccc(C)cc2)cc1
inhibition [1]: 2.89%
inhibition [2]: 2.43%
inhibition [3]: 1.65%

Cc1cc(O)c2c3c1C(=O)C=C1C3c3c(c(O)cc(O)c3C(=O)C1(C)C)C2=O (stereo not drawn)
inhibition [1]: -4.69%
inhibition [2]: -5.26%
inhibition [3]: -3.43%

CC(NC(C)c1cccc(Cl)c1)C(=O)Nc1cc(C(F)(F)F)ccc1N1CCOCC1 (stereo not drawn)
inhibition [1]: 0.88%
inhibition [2]: 0.48%
inhibition [3]: -9.9%

CCCNCc1ccc(-c2ccc(CN(Cc3ccc4c(c3)OCO4)C(=O)[C@H]3CCCO3)cc2)nc1
inhibition [1]: 13.6%
inhibition [2]: 10.6%
inhibition [3]: 8.76%

CC(=O)Nc1ncc(C(=O)Nc2cccc(-c3ccc(-c4nc5cc(F)ccc5[nH]4)cc3)c2)s1
inhibition [1]: 4.02%
inhibition [2]: 1.84%
inhibition [3]: 2.62%

CN1CCC(Oc2ccc(CN3CC[C@H](NC(=O)c4ccc(F)c(F)c4)C3)c3ccccc23)C1 (stereo partly drawn)
inhibition [1]: 1.65%
inhibition [2]: 1%
inhibition [3]: 2.7%

CNCCNCc1cccc(-c2ccc(-c3nc4ccccc4[nH]3)s2)c1
inhibition [1]: 1.51%
inhibition [2]: 1.53%
inhibition [3]: 5.06%

CC(CN1CCN(C)CC1)C(=O)Nc1ccc(-c2cccc(-c3nc4cc(C(F)(F)F)ccc4[nH]3)c2)cc1 (stereo not drawn)
inhibition [1]: -0.51%
inhibition [2]: 0.32%
inhibition [3]: -2.84%

CC(C)[C@H](NC(=O)c1c(CN2CCC(N3CCCCC3)CC2)c(-c2ccccc2)nc2cc(O)ccc12)c1ccccc1
inhibition [1]: 2.26%
inhibition [2]: 1.22%
inhibition [3]: 0.91%

COc1ccc2[nH]ccc(=NN=CC=Cc3ccccc3)c2c1
inhibition [1]: -0.13%
inhibition [2]: 2.19%
inhibition [3]: -3.26%

COc1cc(C(F)(F)F)c2cc(CNCCCNc3nc4ccccc4[nH]3)[nH]c2c1
inhibition [1]: 1.29%
inhibition [2]: 2.11%
inhibition [3]: 2.95%

Cc1cc(N[C@@H](Cc2ccccc2)C(=O)NCc2cccc(F)c2)nc(NCCCOC(C)C)n1
inhibition [1]: 0.45%
inhibition [2]: 1.37%
inhibition [3]: 1.72%

O=C(Nc1ccc([N+](=O)[O-])cc1)Nc1nc2ccc(Cl)cc2s1
inhibition [1]: 5.09%
inhibition [2]: 4.52%
inhibition [3]: 1.81%

CS(=O)(=O)c1ccc(CCNCc2ccc(-c3ccc(CNC4CCN(Cc5ccccc5)CC4)cc3)nc2)cc1
inhibition [1]: -0.83%
inhibition [2]: -1.16%
inhibition [3]: -2.69%

COc1cc(O)c2c(=O)c(OC)c(-c3cccc(Cl)c3OC3O[C@H](CO)[C@@H](O)[C@H](O)[C@H]3O)oc2c1OC (stereo partly drawn)
inhibition [1]: 5.21%
inhibition [2]: 4.48%
inhibition [3]: 4.54%

CCN1CCN(CCCNc2c3ccccc3nc3ccccc23)CC1
inhibition [1]: 65.5%
inhibition [2]: 55.3%
inhibition [3]: 39.1%

FC(F)(F)COc1ccc2ccccc2c1CNCCCCCCNCc1c(OCC(F)(F)F)ccc2ccccc12
inhibition [1]: 1.61%
inhibition [2]: 0.57%
inhibition [3]: -1.38%

Cc1cnc(Nc2ccccc2)nc1N[C@@H](CCCN)C(=O)Nc1ccccc1
inhibition [1]: -1.01%
inhibition [2]: -0.2%
inhibition [3]: -0.3%

NC1CCCN(Cc2cccc(-c3ccc(-c4nc5cc(F)ccc5[nH]4)cc3)c2)C1 (stereo not drawn)
inhibition [1]: 3.55%
inhibition [2]: 3.14%
inhibition [3]: 3.43%
